Test results reported in PubChem BioAssay AID628 (Vanderbilt High Throughput Screening Facility, 2007).
Out of some 64,000 compounds screened, about 2,200 (3.4%) were called active.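 How the source made its calls: active means calcium fluorescence response, raw or row-and-column corrected B-score, differing from the plate sample mean either way at a set confidence level, mostly lower; inactive means the rest.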 For the sample, actives were picked, then their nearest neighbours and some compounds at random.

Biological target: Muscarinic acetylcholine receptor M1 (Rattus norvegicus) (UniProt P08482)
Test: antagonists of rat M1 muscarinic receptor (AID 628)
Conditions: CHO-M1 cells, Fluo-4 calcium, ACh EC80 antagonist mode; at 10 µM; hits give low values

Sequence of Muscarinic acetylcholine receptor M1 (Rattus norvegicus) (P08482 whole entry, looked up): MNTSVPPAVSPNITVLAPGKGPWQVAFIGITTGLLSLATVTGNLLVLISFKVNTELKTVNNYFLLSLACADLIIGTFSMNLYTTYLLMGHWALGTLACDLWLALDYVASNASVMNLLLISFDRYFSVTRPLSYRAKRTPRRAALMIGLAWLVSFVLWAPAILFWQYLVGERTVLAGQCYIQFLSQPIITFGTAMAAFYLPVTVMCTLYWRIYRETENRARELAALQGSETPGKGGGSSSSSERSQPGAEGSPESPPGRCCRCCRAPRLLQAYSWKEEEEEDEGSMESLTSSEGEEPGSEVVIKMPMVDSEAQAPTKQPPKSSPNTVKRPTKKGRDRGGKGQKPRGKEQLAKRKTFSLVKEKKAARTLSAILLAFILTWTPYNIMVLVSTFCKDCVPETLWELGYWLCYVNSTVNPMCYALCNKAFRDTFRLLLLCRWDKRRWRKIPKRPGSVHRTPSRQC

B-score, active:
O=C(CCN1C(=O)COc2ccccc21)NCCCN1CCN(c2ccc(F)cc2)CC1 -2.15
CCCCOc1ccc(C(C)(O)CCN2CCOCC2)cc1 (centres undefined) -1.77
O=S(=O)(c1ccc(OCC(O)CN2CCN(c3ccccc3Cl)CC2)cc1)N1CCOCC1 (centres undefined) -1.73
COC(CCN(C)C)(c1ccccc1)c1ccccc1 -11.2
CC12CN(Cc3ccccc3)CC(C)(CN(Cc3ccccc3)C1)C2=NO -8.41
CN(C)[C@@H]1C(=O)C(C(N)=O)=C(O)[C@@]2(O)C(=O)C3=C(O)c4c(O)ccc(Cl)c4[C@@H](O)[C@H]3C[C@@H]12 -15.3
O=C(c1ccc(S(=O)(=O)N2CCOCC2)cc1)N1CCN(c2ccccc2)CC1 -2.93
CCOC(=O)Nc1ccc2c(c1)N(C(=O)CN1CCN3CCCC3C1)c1ccccc1CC2 (centres undefined) -4.22
COc1ccccc1N1CCN(C(=O)c2cn(-c3ccccc3)nc2-c2cccnc2)CC1 1.85
Cc1nc2c(-c3ccc(F)cc3)c(C)nn2c(C)c1CCC(=O)N1CCN(c2ccccn2)CC1 -2.78
C=CCn1c(=S)[nH]c2nc3c(cc2c1=O)COC(C)(C)C3 -2.69
Cc1cccc(N2CCN(Cc3c(C)n(C)n(-c4ccccc4)c3=O)CC2)c1C -9.51
CC(C[N+](C)(C)C)OC(N)=O (centres undefined) -15
Fc1ccc2[nH]c3c(N4CCSCC4)ncnc3c2c1 -2.69
CCCCN(C)C(=O)c1ccc2c(c1)N(CC)C(=O)c1ccccc1S2(=O)=O -2.44
CC1(C)CN=C(N2CCN(c3ncnc4sc5c(c34)CCCC5)CC2)S1 -3.91
CCC(C(=O)OCCN(CC)CC)c1ccccc1 (centres undefined) -11.7
O=C(C(c1ccccc1)c1ccccc1)N1CCN(CC(O)COc2ccccc2)CC1 (centres undefined) -2.34
CCCCN(CCCC)C(=O)CCS(=O)(=O)c1ccc2c(c1)n(C)c(=O)c(=O)n2C -3.55

B-score, inactive:
COCCNC(=O)C(C#N)c1nc2ccccc2nc1N1CCN(Cc2ccc3c(c2)OCO3)CC1 (centres undefined) 0.357
Cc1[nH]c2ccccc2c1C(=O)CSCC(=O)O -0.627
OC(COc1cccc2ccccc12)CN1CCN(c2ccccn2)CC1 (centres undefined) -0.255
CC(C)Oc1ccc(C2NC(=O)NC2=O)cc1 (centres undefined) -0.129
O=C1CCCN1CCCNc1ncnc2c1[nH]c1ccccc12 -0.26
CCn1cc(NC(=O)Nc2ccc(OC)c(OC)c2)c(C(N)=O)n1 -0.416
COC(=O)CNC(=O)c1ccc2c(c1)S(=O)(=O)c1ccccc1C2=O -0.0488
COc1cc(-c2nc(S(=O)(=O)c3ccc(Cl)cc3)c(N(C)C)o2)cc(OC)c1OC 0
Cc1ccc(OCC(O)CN2CCN(CC(O)COc3ccc(C)cc3Cl)CC2)c(Cl)c1 (centres undefined) 0.987
CCCN1CCN(CCCNC(=O)CN2C(=O)COc3ccccc32)CC1 0.138
CCOC(=O)CSc1nnc(NC(=O)c2cccc(S(=O)(=O)N3CCCC3)c2)s1 0.563
CCOc1ccccc1NC(=O)c1cc(S(=O)(=O)N2CCC3(CC2)OCCO3)ccc1F -0.759
COC(=O)COc1ccc(S(=O)(=O)N2CCOCC2)cc1 0.524
Cn1c(=O)[nH]c(=O)c2c1nc(N1CCCCCC1)n2CC(=O)c1ccccc1 0.41
O=c1/c(=C/c2ccc(CNS(=O)(=O)c3ccccc3)o2)sc2n1CCN=2 -1.07
CCN1C(=O)/C(=C\N2CCN(c3ccccc3)CC2)SC1=S 0.399
O=C(NCCC1=CCCCC1)C1CCN(Cc2cnn(-c3ccccc3)c2-n2cccc2)CC1 -1.39
COc1ccc(-c2c(C)nn3c(N4CCC(C(=O)N5CCCCC5)CC4)cc(C)nc23)cc1OC -0.265
CC1(C)NC(=O)N(CCOc2cccc(Oc3ccccc3)c2)C1=O -0.997
O=C(c1ccco1)N1CCN(c2cccc(Cl)c2)CC1 -0.702
CC(C)OCCCNc1nc2c(c(=O)n(Cc3ccccc3F)c(=O)n2C)n1C -0.366
Cn1c(SCc2nc3ccccc3s2)nnc1-c1ccc2c(c1)OCO2 0.0691
CN(C)Cc1c(C#N)c2ccccc2n1C 0.566
O=C(CN1CCN(c2ccc(F)cc2)CC1)Nc1cccc(C(F)(F)F)c1 -1.83
O=C(COC(=O)c1ccc2c(c1)OCCO2)NCc1ccccc1 0.116
Cc1cc(C)c(C#N)c(SCc2[nH]nc3c2C(c2ccccc2)C(C#N)=C(N)O3)n1 (centres undefined) 0.363
C=C(C)Cn1c(N2CCN(CC)CC2)nc2c1c(=O)[nH]c(=O)n2C 0.423
OC(COc1cccc(OCC(O)CN2CCCC2)c1)CN1CCCC1 (centres undefined) -0.0676
O=S(=O)(Nc1ccc2nc(-c3ccco3)[nH]c2c1)c1ccccc1 -0.153
COc1ccc(Br)cc1/C=N/n1c(C)nnc1C 0.304
Cc1cc(C)cc(NC(=O)C2CCN(c3nc(C)cc(C)n3)CC2)c1 0.673
O=C1CCCC2=C1C(c1cccs1)n1nc(SCc3ccccc3)nc1N2 (centres undefined) 1.97
CCOC(=O)C1CCCN(Cc2nc(N)nc(Nc3ccc(C)cc3)n2)C1 (centres undefined) -0.238
CC1CCc2c(sc3c2C2=NS(=O)(=O)CCN2C=N3)C1 (centres undefined) -0.133
CCOC(=O)C1CCCN(C(=O)C2CCN(c3nnc(-n4cccc4)s3)CC2)C1 (centres undefined) -0.147
C[C@H](NC(=O)OC(C)(C)C)c1nnc(SCC(=O)Nc2ccc(Br)cc2)o1 0.0617
CC(C)(CSc1nncn1/N=C/c1ccco1)NS(=O)(=O)c1ccc(Cl)cc1 -0.0125
COc1ccccc1CNC(=O)C1CCN(S(C)(=O)=O)CC1 0.445
COC(=O)Nc1c(C)n(C)n(-c2ccccc2)c1=O -0.678
COC(=O)C(C)Sc1ccc2nnc(-c3cccc(F)c3)n2n1 (centres undefined) -0.0277
O=C(Nc1cccc(C(=O)N2CCCC2)c1)c1ccccc1 0.0406
O=C(Nc1ccccc1F)C1C2C=CC3(O2)C1C(=O)N(c1cccnc1)C3C(=O)NC1CCCCC1 (centres undefined) 0.728
CCOC(=O)N1CCC(NC(=O)COc2cc(=O)n(C)c3ccccc23)CC1 0.854
Cc1ccc(-c2ccc(=O)n(CC(=O)NCCCN3CCCCC3)n2)cc1 -0.074
O=c1c(-c2ccccc2)coc2c(CN3CCOCC3)c(O)ccc12 -0.686
CC(NC(=O)Nc1ccccc1)c1ccccc1 (centres undefined) 0.2
O=C(CS(=O)(=O)c1cn(Cc2ccc(Cl)cc2)c2ccccc12)N1CCOCC1 0.274
O=C(Oc1cccnc1)c1cc2ccccc2oc1=O -1.49
C1=C(N2CCOCC2)/C(=C/c2nc3ccccc3[nH]2)CC1 0.998
CN(C)CCNC(=O)C(C(=O)c1ccccc1)n1ccccc1=O (centres undefined) 0.0113
COCCNCCOCCOc1cccc(OC)c1 0.826
CCOC(=O)N1CCC(NC(=O)c2cnn3ccccc23)CC1 0.733
CC(C)(C)n1nnc(CCc2nnn(C(C)(C)C)n2)n1 0.866
CCOc1ccc(N(CC(=O)OC)S(=O)(=O)c2c(C)noc2C)cc1 0.515
COc1ccc(Cl)cc1NC(=O)c1oc(C)nc1C -0.215
COc1ccccc1N1CCN(Cc2ccc(OC)c3ccccc23)CC1 0.229
CS(=O)(=O)N(CC(=O)N1CCOCC1)c1ccc2c3c(cccc13)CC2 0.0978
O=C(CSc1nnnn1C1CCCC1)Nc1ccc2c(c1)OCCO2 -1.53
COC(=O)c1sc(NC(=O)c2ccc(OC)cc2OC)nc1C 0.124
CCOC(=O)N1CCC(Nc2c(NCCN3CCN(c4cccc(Cl)c4)CC3)c(=O)c2=O)CC1 0.00829
OC1CN=C2Sc3ccccc3N2C1 (centres undefined) -0.000781
CC(=O)Nn1cc2c(=O)n(C)c(=O)n(C)c2c1 0.526
Cc1ccc(NC(=O)N2CCC(C(=O)NCc3ccc(F)cc3)CC2)cc1 0.137
Cc1c(NC(=O)C(C)OC(=O)c2cc3c4ccccc4n(C)c3s2)c(=O)n(-c2ccccc2)n1C (centres undefined) 0.392
O=C(c1ccccc1)N1CCN(C(=O)N2CCCCC2)CC1 -0.168
CC1(C)CC(=O)C=C(NCCCNC2CCCCC2)C1 -0.705
Cn1nnnc1SCC(=O)N1CCN(C(c2ccccc2)c2ccccc2)CC1 -2.4
CCN1C(=O)/C(=C\N2CCN(c3cccc(Cl)c3)CC2)SC1=S 0.609
COCCCNC(=O)Cn1cc(C(=O)C2CC2)c2ccccc21 1.18
COc1ccc(OC)c(NC(=O)Cn2c(=O)oc3ccccc32)c1 -0.343
CCN1CCN(C(=O)CN(C)S(=O)(=O)c2ccc(OC)cc2)CC1 0.444
Cc1nc2ncnn2c(C)c1CCC(=O)N1CCN(C(=O)c2ccco2)CC1 -0.557
O=S(=O)(O)c1nc2ccccc2n1Cc1ccc(Cl)cc1 0.456
COC(=O)c1cc(NC2c3ccccc3C(=O)N2c2ccc(Cl)cn2)cc(C(=O)OC)c1 (centres undefined) 0.743
O=C(c1cn(-c2ccccc2)nc1-c1cccnc1)N1CCCCC1 0.615
